Values joined by “and” are separate entries in the source; they are usually repeats but may differ in a detail not shown here. Identical values can stand only once. The panel holds about 83,000 compounds, 20% with a hit somewhere; the sample as a whole holds those more often.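 Results are percent growth after 48 hours of single-concentration exposure. 100 means growth as in untreated cells, lower positive values show inhibition; negative values down to -100 show cell death.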 Active and inactive are the calls of the source.

For one test, the system named is NCI-H23 lung. The test is described as follows: NCI-60 one-dose screen, 48 h (100 = growth as untreated, 0 = no growth, -100 = all killed). The conditions noted are these: 10 µM. Here is the method: Growth inhibition of the NCI-H23 human Non-Small Cell Lung tumor cell line is measured as a screen for anti-cancer activity. Cells are grown in 96 well plates and exposed to the test compound for 48 hours. Compounds are tested at a single concentration, which is 10^-5 M for most compounds. The reported endpoint is percent growth (GI% or GIPRCNT), where numbers from 0 - 100% represent growth inhibition, and numbers from -100% - 0 represent cell death. For example, a value of 40 represents 60% growth inhibition. A value of 0 means no net growth occurred over the course of the experiment. A value of -40 indicates 40% of cells at the beginning of the experiment died by the end of the experiment. A value of -100 means all cells are dead at the end of the experiment.
NCI-60 Human Tumor Cell Lines Screen was performed using the standard one-dose NCI protocol, which is described in more detail at https://dtp.cancer.gov/discovery_development/nci-60/default.htm.
Compounds with GIPRCNT values below 10 were considered active. Activity score was based on GIPRCNT using the following formula: […]
Score is 0 for GIPRCNT values of 100 or above, 50 for GIPRCNT values of 0, and 100 for GIPRCNT values of -100.
With `S=c1nc[nH]c2nc[nH]c12`, the growth was 31.9% (inactive).

With `O=c1ccn2c(n1)OC1CC2OC1COC(c1ccccc1)(c1ccccc1)c1ccccc1` (stereo not given), the growth was 116% (inactive).

The test is the same for the next values; noted with them: 10 µM unless noted.
Take `CCN(CC)C(=S)SCCO`: the growth is 93.3% (inactive).

For `CCN(CC)C(CC(=O)c1ccccc1)C(=O)c1ccccc1` (stereo not given), the growth is 102% (inactive).

`CC1=CC(=O)C=CC1=Nc1ccc(N(C)C)cc1`: the growth is 87% (inactive) and -21.1% (active).

In the case of `O=C(c1ccccc1)C1(Br)CCCCC1`, the growth was 98% (inactive).

In the case of `COc1cc(Cl)ccc1C`, the growth is 90.3% (inactive).

On to `O=C(O)c1c2c(nc3ccccc13)Cc1ccccc1-2`, for which the growth was 96.7% (inactive) and 95.7% (inactive).

As to `COC(=O)c1nc(N)nc(C(=O)OC)c1C(=O)c1cccc2ccccc12`, the growth is 101% (inactive).

Regarding `S=c1nn[nH]n1C1CCCCC1`, the growth was 111% (inactive).

On to `COc1cc(NCCCCCCCNC(C)C)c2nccc(C)c2c1`, for which the growth was 81.4% (inactive) and 77.1% (inactive).

In the case of `COc1ccc(CCl)c(C)c1OC`, the growth was 96.2% (inactive).

Take `OC(CC(c1ccccc1)c1cccc2ccccc12)(c1ccccc1)c1ccccc1` (stereo not given): the growth was 76.2% (inactive) and 71.1% (inactive).

On to `COCCNC(C)=O`, for which the growth was 107% (inactive).

As to `COc1cc(C2c3cc4c(cc3C(OC(=O)C[n+]3ccccc3)C3COC(=O)C23)OCO4)cc(OC)c1OC` (stereo not given), the growth is 20.8% (inactive).

With `Cc1onc(-c2c(F)cccc2Cl)c1-c1ncc(-c2ccc(Cl)cc2)o1`, the growth is 67% (inactive) and 42.5% (inactive).

Regarding `Cc1cc(=NO)cc(C)n1O`, the growth is 109% (inactive).

As to `CC(C)(C)OC(=O)NCCc1ccc(N)cc1`, the growth was 104% (inactive).

For `CC1OS(=O)OC1C` (stereo not given), the growth is 101% (inactive) and 95.8% (inactive).

With `COc1ccc(COC=O)cc1`, the growth is 97.3% (inactive).

Turning to `COc1ccc(/C=N/NC(N)=S)cc1`, the growth was 89.2% (inactive).

For the compound `COc1ccc2nccc(Cl)c2c1`, the growth is 98.4% (inactive).

In the case of `Clc1ccc2sc(-c3ccccc3)nc2c1`, the growth was 101% (inactive).

As for `CNc1ccc(O)cc1`, the growth is 114% (inactive) and 104% (inactive).

As to `Cc1cnc(N)s1`, the growth was 97.5% (inactive).

As for `CCC(=O)Oc1ccc(OCc2ccccc2)cc1`, the growth is 85.5% (inactive) and 83.8% (inactive).

`CC(O)CCNC(c1ccccc1)C(O)c1ccccc1` (stereo not given): the growth was 105% (inactive).

Turning to `Cc1c(Cl)c(C)c(Cc2c(C)c(Cl)c(C)c(Cl)c2O)c(O)c1Cl`, the growth is -13% (active).

With `COc1ccc(CCN=Cc2ccc(Cl)cc2)cc1OC`, the growth is 100% (inactive).

In the case of `O=C(NC(=O)c1ccc(F)c(Cl)c1)NC1CC1`, the growth was 104% (inactive) and 98.8% (inactive).

As for `Cc1cc(Cl)nc(Nc2ccccc2)n1`, the growth was 95.9% (inactive).

As for `CCCC(=O)Oc1ccc(CC)cc1`, the growth was 96.5% (inactive).

Take `CCN(CC)CCO/N=C1\CC(c2ccc(OC)c(OC)c2)Oc2ccccc21` (stereo not given): the growth was 96.2% (inactive).

For the compound `COc1ccc(/C=C/C(=O)O)cc1OC`, the growth was 108% (inactive) and 98.7% (inactive).

`CC1CCC(=O)N1c1ccc(N)cc1` (stereo not given): the growth is 103% (inactive).

`OC1CCCN(Cc2ccccc2)C1` (stereo not given): the growth is 103% (inactive).

Consider `O=C(N=C1C(=O)C2(CCCCC2)C2(N=C(c3ccccc3)OC2=O)C12CCCCC2)c1ccccc1` (stereo not given), for which the growth was 66.9% (inactive).

In the case of `O=C1c2cccnc2-c2ncccc21`, the growth is 105% [100 µM] (inactive).

Staying with this test, now noted: 50 µM.
As to `S=c1nc[nH]c2nc[nH]c12`, the growth is 21.3% (inactive).

The test is the same for the next values; noted with them: 100 µM.
As to `O=c1ccn2c(n1)OC1CC2OC1COC(c1ccccc1)(c1ccccc1)c1ccccc1` (stereo not given), the growth is 99.6% (inactive).

The record behind these values is PubChem BioAssay (NCI).
